According to the supplement of paper PMC7156485:
± gives the standard deviation of the averaged measurements.

Columns and labels:
Details in all cases: concentration: 10 µM; 24 h
[1] = system: HCC1569; assay: cell number relative to DMSO (% of DMSO); higher = more cells (less growth inhibition / toxicity)
Outline: (§1)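 HCC1569 and TDF cells (800 per well, 384-well plates, RPMI with 10% FBS) were treated with compounds at 10 µM for 24 h at 37 °C, in triplicate. Cells were fixed in 3.7% formaldehyde and stained with a rabbit anti-H1.0 antibody, an AlexaFluor 647 secondary and DAPI; six fields per well were imaged at ×10. H1.0 nuclear intensity or cell number is expressed as percent of the plate DMSO control, taking the median of replicates. HCC1569 values were smoothed for positional effects.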

[2] = system: TDF; assay: as above
Outline: as §1

[3] = system: TDF; assay: H1.0 immunofluorescence intensity relative to DMSO (% of DMSO); higher = stronger H1.0 induction, active = 120 or more
Outline: as §1

[4] = system: HCC1569; assay: H1.0 immunofluorescence intensity relative to DMSO (% of DMSO); higher = stronger H1.0 induction, active = 140 or more
Outline: as §1
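For H1.0 immunofluorescence intensity relative to DMSO in this document: TDF is a line of transformed human dermal fibroblasts of mesenchymal origin.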
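For cell number relative to DMSO in this document: TDF denotes transformed human dermal fibroblasts of mesenchymal origin.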

Structure (SMILES)	cell number [1]	cell number [2]	H1.0 immunofluorescence intensity [3]	H1.0 immunofluorescence intensity [4]
CC1(C)CCC(NC(=O)C(N)CCC(=O)O)CC1 (stereo not given)	103	111	85.3 (inactive)	91.7 (inactive)
CC(=O)OCC1=C(C(=O)[O-])N2C(=O)C(NC(=O)CSc3ccncc3)C2SC1.[Na+] (stereo not given) [Cephapirin sodium]	101	103	93.8 (inactive)	84.4 (inactive)
O=C(Nc1ncc([N+](=O)[O-])s1)c1ccc([N+](=O)[O-])c(Cl)c1 [3-chloro-4-nitro-N-(5-nitrothiazol-2-yl)benzamide]	84.1	83.6	108 (inactive)	122 (inactive)
COc1cc2ncnc(Nc3ccc(F)c(Cl)c3)c2cc1OCCCN1CCOCC1 [Gefitinib]	82 ± 11	102 ± 10	98.9 (inactive)	123 (inactive)
COc1c(OCCCCN2CCN(C)CC2)cc(O)c2c(=O)cc(-c3ccccc3)oc12	25.3	34.9	133 (active)	119 (inactive)
CCn1c(=O)c2[nH]c(-c3ccccc3)nc2n(CC)c1=O [1,3-Diethyl-8-phenylxanthine]	98.9	103	90.7 (inactive)	87.1 (inactive)
CCCCCC=CCC=CCC=CCC1OC1CCCC(=O)O (stereo not given) [5,6-Epoxyeicosatrienoic acid]	101	108	89.4 (inactive)	103 (inactive)
CCCCCCC=CC=CCCCCCCCC(=O)O [(9Z,11E)-Octadecadienoic acid]	97.6	106	99.8 (inactive)	100 (inactive)
O=c1cc(-c2ccc(O)cc2)oc2cc(O)c(C3OC(CO)C(O)C(O)C3O)c(O)c12 (stereo not given) [Isovitexin]	99.9	109	94.3 (inactive)	88.1 (inactive)
CC(C)NCC(O)COc1ccc(CCOCC2CC2)cc1.Cl (stereo not given) [Betaxolol hydrochloride]	102	122	95.4 (inactive)	89.4 (inactive)
CCCS(=O)(=O)Nc1ccc(F)c(C(=O)c2c[nH]c3ncc(Cl)cc23)c1F	96.8	92.9	105 (inactive)	111 (inactive)
Br.Br.N=C(N)SCCc1cnc[nH]1 [Imetit dihydrobromide]	103	103	94.8 (inactive)	80.5 (inactive)
OCC1OC(n2cnc3c(NC4CCCC4)nc(Cl)nc32)C(O)C1O (stereo not given) [2-Chloro-N6-cyclopentyladenosine]	109	104	89.3 (inactive)	80.9 (inactive)
NC1CCN(c2c(F)cc3c(=O)c(C(=O)O)cn(C4CC4)c3c2Cl)C1 (stereo not given) [Clinafloxacin]	103	101	94.3 (inactive)	107 (inactive)
NS(=O)(=O)c1ccc(N2CCN(CC[C@@H]3OCCc4ccccc43)CC2)cc1	101	102	99.4 (inactive)	104 (inactive)
CCCCCCCCC(=O)NCc1cc(OC)c(O)cc1I [N-(4-hydroxy-2-iodo-5-methoxybenzyl)nonanamide]	96.2	98.9	93.2 (inactive)	116 (inactive)
CC(CCc1ccc(O)cc1)NCCc1ccc(O)c(O)c1.Cl (stereo not given) [Dobutamine.HCl]	104	111	83.4 (inactive)	105 (inactive)
CCC(C)N(C)C(=O)c1cc2ccccc2c(-c2ccccc2Cl)n1 (stereo not given)	101	110	90.8 (inactive)	84 (inactive)
Cc1nc2ccccn2c(=O)c1CCN1CCC(C(=O)c2ccc(F)cc2)CC1 [Pirenperone]	99.5	100	96.5 (inactive)	103 (inactive)
Cc1cccc(-c2[nH]ncc2-c2ccc3ncccc3n2)n1	96.6	95.3	94.9 (inactive)	92.8 (inactive)
NC(=O)c1cccc(-c2cc(Nc3ccc(OC(F)(F)F)cc3)ncn2)c1 [Bcr-abl Inhibitor]	89.5	92.8	98.5 (inactive)	124 (inactive)
NC(=O)NO [Hydroxyurea]	103	108	93.9 (inactive)	91.8 (inactive)
CC(=O)NCCOC(=O)[C@H](Oc1cccc(C(F)(F)F)c1)c1ccc(Cl)cc1	104	100	95.3 (inactive)	104 (inactive)
Nc1nc(Cl)nc2c1ncn2C1OC(CO)C(O)C1O (stereo not given) [2-Chloroadenosine]	99.3	119	87.8 (inactive)	89 (inactive)
CCOP(=O)(OCC)C(=Cc1cc(C(C)(C)C)c(O)c(C(C)(C)C)c1)P(=O)(OCC)OCC	90.7	101	93.9 (inactive)	124 (inactive)
